Laboratory results: the supplement of paper PMC10849652
Of roughly 8,800 targets only a part is listed; those with a hit were picked by preference. About 0.5% of all pairs of compound and target were hits.

Compound: COC(=O)[C@H](CCSC)NC(=O)C1=C(C=C(C=C1)NC[C@H](CS)N)C2=CC=CC=C2
Test: log2 fold change, soluble protein after heating vs DMSO (PISA); higher = thermal stabilisation; K562 lysate, 10 uM; active = over 0.2 and 3.5 SD of the protein, either way, in both replicates (recomputed)
How it was run: (§1)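 The values are log-two fold changes in thermal stability compared with solvent controls and come from duplicates. They were obtained by TMTpro 16plex LC-MS/MS, with channel sums equalised, on the supernatant after 21,000xg for 90 min. That supernatant came from crude K562 extract at 1 mg/mL protein treated with 10 μM compound for 30 min, heated for 3 min across 48°C-58°C, pooled and brought to 0.5% NP-40 at 4°C.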

UniProt P57721, sequence (P57721 whole entry, looked up): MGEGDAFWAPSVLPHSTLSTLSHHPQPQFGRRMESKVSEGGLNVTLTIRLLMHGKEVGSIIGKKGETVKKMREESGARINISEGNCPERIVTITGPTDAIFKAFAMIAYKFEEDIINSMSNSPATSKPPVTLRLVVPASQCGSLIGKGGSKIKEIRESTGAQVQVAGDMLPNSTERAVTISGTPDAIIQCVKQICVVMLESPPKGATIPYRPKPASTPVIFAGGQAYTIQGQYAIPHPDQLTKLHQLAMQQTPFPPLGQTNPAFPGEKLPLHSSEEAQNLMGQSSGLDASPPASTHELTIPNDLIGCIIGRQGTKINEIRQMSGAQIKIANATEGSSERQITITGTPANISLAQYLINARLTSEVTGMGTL
UniProt Q9BTU6, sequence (Q9BTU6 whole entry, looked up): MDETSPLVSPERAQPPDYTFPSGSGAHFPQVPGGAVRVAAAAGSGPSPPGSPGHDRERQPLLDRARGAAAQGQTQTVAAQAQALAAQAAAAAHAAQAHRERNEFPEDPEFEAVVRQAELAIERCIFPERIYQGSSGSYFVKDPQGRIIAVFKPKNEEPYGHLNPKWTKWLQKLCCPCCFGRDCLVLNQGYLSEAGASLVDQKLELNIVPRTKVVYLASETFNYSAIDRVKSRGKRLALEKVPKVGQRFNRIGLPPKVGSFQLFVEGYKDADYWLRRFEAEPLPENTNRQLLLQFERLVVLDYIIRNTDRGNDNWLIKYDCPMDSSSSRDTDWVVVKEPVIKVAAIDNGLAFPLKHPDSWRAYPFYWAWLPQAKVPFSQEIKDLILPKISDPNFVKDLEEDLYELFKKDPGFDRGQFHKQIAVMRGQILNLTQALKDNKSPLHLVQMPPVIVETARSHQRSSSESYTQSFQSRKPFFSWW
UniProt Q13356, sequence (Q13356 whole entry, looked up): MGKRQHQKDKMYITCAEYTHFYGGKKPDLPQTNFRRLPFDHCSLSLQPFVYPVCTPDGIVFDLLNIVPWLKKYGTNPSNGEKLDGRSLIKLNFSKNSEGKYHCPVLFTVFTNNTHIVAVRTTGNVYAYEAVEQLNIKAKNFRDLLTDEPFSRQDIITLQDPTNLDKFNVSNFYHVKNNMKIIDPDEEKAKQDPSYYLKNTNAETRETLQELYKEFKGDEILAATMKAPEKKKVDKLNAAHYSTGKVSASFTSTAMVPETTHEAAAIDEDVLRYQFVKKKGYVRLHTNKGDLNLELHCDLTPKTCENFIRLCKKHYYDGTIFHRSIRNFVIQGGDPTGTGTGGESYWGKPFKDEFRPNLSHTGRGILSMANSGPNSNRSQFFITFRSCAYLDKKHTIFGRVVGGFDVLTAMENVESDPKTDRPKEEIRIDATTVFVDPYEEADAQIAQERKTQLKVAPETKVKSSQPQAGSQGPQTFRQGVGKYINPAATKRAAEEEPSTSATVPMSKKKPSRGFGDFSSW
UniProt P28065, sequence (P28065 whole entry, looked up): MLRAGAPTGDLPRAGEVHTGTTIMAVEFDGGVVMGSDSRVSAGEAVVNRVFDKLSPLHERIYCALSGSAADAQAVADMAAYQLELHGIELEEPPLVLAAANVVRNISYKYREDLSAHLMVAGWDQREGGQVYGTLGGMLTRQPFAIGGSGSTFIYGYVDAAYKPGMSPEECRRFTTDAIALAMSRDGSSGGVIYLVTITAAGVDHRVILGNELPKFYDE
UniProt Q5VU43, sequence (Q5VU43 whole entry, looked up): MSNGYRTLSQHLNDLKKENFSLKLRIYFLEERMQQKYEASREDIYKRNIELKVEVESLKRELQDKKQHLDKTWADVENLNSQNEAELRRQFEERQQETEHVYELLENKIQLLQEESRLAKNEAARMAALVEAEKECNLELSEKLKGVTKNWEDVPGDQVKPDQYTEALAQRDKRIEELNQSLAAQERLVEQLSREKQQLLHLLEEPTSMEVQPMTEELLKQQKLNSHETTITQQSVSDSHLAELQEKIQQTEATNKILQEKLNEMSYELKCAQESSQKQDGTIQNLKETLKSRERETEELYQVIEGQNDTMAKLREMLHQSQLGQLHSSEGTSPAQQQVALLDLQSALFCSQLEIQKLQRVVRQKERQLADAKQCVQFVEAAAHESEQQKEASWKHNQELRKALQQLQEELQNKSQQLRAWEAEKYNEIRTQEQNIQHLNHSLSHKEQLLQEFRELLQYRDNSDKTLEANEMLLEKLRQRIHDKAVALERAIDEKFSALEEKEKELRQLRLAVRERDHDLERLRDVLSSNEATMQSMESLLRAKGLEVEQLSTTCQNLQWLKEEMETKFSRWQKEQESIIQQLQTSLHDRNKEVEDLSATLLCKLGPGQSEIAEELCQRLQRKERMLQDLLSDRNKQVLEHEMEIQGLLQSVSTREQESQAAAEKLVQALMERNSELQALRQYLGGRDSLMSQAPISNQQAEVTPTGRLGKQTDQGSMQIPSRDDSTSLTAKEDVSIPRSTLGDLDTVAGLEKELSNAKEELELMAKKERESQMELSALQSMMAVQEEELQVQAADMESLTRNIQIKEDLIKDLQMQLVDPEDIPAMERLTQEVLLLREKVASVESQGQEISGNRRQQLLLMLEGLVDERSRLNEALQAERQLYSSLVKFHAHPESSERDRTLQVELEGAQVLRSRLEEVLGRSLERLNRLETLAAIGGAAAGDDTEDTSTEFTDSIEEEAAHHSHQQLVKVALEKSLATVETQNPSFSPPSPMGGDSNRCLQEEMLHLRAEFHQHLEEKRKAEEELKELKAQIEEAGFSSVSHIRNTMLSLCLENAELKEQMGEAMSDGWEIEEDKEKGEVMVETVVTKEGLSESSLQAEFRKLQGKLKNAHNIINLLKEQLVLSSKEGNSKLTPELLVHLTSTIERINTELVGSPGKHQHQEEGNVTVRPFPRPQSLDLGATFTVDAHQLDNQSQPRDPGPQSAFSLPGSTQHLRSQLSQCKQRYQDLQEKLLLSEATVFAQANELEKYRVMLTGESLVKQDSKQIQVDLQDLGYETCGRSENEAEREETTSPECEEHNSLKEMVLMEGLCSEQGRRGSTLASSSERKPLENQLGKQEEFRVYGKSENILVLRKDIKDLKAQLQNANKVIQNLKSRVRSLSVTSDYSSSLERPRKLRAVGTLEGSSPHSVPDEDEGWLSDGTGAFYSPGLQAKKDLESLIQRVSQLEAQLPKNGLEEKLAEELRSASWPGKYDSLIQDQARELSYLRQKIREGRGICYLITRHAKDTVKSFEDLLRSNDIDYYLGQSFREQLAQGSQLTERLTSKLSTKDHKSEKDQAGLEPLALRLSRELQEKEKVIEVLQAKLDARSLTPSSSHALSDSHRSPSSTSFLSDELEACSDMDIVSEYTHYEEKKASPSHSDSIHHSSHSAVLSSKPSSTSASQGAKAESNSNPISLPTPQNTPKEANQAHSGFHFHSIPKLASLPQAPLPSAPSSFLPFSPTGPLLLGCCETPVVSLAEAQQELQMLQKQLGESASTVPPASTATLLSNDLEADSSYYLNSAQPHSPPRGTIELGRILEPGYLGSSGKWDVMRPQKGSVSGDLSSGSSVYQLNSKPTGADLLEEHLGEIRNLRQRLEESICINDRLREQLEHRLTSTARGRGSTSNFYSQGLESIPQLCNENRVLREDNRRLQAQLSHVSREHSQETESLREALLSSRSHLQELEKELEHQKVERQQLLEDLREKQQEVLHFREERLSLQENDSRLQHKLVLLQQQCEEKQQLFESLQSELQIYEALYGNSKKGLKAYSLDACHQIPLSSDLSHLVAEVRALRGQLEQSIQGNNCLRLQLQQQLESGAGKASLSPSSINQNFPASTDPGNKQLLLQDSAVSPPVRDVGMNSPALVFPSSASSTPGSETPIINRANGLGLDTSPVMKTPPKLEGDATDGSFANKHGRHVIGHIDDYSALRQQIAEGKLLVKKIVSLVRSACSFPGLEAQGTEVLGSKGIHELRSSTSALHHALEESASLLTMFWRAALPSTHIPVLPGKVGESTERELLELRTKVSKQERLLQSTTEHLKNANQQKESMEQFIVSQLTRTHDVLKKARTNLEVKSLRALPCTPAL
UniProt P15735, sequence (P15735 whole entry, looked up): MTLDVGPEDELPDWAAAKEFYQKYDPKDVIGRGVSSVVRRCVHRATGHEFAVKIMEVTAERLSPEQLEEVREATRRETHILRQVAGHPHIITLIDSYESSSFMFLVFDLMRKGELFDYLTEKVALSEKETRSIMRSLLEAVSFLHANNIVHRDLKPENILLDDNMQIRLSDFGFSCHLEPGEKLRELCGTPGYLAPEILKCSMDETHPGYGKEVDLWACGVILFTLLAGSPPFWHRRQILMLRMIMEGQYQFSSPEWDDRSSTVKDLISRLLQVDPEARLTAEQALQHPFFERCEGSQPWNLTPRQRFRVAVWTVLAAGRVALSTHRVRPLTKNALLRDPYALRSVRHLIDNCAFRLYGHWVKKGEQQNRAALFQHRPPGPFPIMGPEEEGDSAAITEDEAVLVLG
UniProt Q96CD2, sequence (Q96CD2 whole entry, looked up): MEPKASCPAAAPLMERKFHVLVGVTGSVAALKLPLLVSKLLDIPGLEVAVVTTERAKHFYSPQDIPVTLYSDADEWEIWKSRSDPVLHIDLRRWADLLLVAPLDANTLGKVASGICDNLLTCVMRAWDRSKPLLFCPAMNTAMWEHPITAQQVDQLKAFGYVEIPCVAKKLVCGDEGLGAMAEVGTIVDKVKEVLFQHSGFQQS
UniProt Q8N4L2, sequence (Q8N4L2 whole entry, looked up): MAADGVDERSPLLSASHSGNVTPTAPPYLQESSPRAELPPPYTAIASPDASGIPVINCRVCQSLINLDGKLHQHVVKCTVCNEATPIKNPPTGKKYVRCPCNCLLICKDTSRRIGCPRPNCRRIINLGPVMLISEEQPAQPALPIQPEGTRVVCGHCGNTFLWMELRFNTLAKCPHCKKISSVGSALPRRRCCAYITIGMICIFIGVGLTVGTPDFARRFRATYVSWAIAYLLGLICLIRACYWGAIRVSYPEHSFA
UniProt P07737, sequence (P07737 whole entry, looked up): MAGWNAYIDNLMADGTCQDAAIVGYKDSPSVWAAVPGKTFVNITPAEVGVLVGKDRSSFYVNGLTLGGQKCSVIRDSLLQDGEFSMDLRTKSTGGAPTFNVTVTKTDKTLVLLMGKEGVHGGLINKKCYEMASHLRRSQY

log2 fold change, inactive:
PFKP (UniProt Q01813) -0.001, PHKG2 (UniProt P15735) 0.056, PPCDC (UniProt Q96CD2) -0.027, PDE2A (UniProt O00408) -0.019, PRKCB isoform 2 (UniProt P05771) -0.203, PIP4P2 (UniProt Q8N4L2) -0.12, PHKA1 (UniProt P46020) 0.065, PIK3R2 (UniProt O00459) -0.225, PSMB9 (UniProt P28065) 0.027, PHACTR4 isoform 2 (UniProt Q8IZ21) -0.016, PI4K2A (UniProt Q9BTU6) -0.092, PDE4DIP isoform 4 (UniProt Q5VU43) 0.004, PDXDC1 (UniProt Q6P996) 0.085, PPIL2 (UniProt Q13356) 0.036, PRRC2A (UniProt P48634) -0.044, PCBP3 (UniProt P57721) -0.023

Compound: COc1cc(Nc2ncc3c(n2)-c2ccc(Cl)cc2C(c2c(F)cccc2OC)=NC3)ccc1C(=O)O [alisertib]
Test: as above
How it was run: as §1

log2 fold change, inactive:
PUS1 (UniProt Q9Y606) 0.005, PTPN23 (UniProt Q9H3S7) 0.012, PDCD6IP (UniProt Q8WUM4) -0.039, PMS2 (UniProt P54278) 0.009, PSTPIP2 (UniProt Q9H939) -0.052, PUM1 isoform 3 (UniProt Q14671) 0.031, PICALM (UniProt Q13492) 0.008, PTPN1 (UniProt P18031) 0.005, PPP2R5C isoform 5 (UniProt Q13362) 0.002, POLD3 (UniProt Q15054) -0.025, PIP4K2A (UniProt P48426) 0.01, PDS5A (UniProt Q29RF7) 0.014, PFN1 (UniProt P07737) 0.004, PLXNB2 (UniProt O15031) 0.017, PFAS (UniProt O15067) 0.009, PITRM1 isoform 2 (UniProt Q5JRX3) -0.016, PPP1R8 (UniProt Q12972) 0.022, PLEKHF1 (UniProt Q96S99) -0.008, PRKACB isoform 2 (UniProt P22694) 0, PIP4K2C (UniProt Q8TBX8) 0.013, PDPK1 (UniProt O15530) 0.153, PIK3C3 (UniProt Q8NEB9) 0.012, PHOSPHO2 (UniProt Q8TCD6) -0.013, PFKP (UniProt Q01813) -0.004, PHKG2 (UniProt P15735) -0.045, PPCDC (UniProt Q96CD2) -0.051, PDE2A (UniProt O00408) 0.014, PRKCB isoform 2 (UniProt P05771) 0.039, PIP4P2 (UniProt Q8N4L2) 0.006, PHKA1 (UniProt P46020) -0.014, PIK3R2 (UniProt O00459) 0.008, PSMB9 (UniProt P28065) -0.04, PHACTR4 isoform 2 (UniProt Q8IZ21) -0.019, PI4K2A (UniProt Q9BTU6) -0.008, PDE4DIP isoform 4 (UniProt Q5VU43) 0.023, PDXDC1 (UniProt Q6P996) 0.049, PPIL2 (UniProt Q13356) -0.018, PRRC2A (UniProt P48634) 0.016, PCBP3 (UniProt P57721) 0.019
